According to PubChem BioAssay (NCI):
About 83,000 compounds went through this panel and 20% of them were active in at least one assay; those are over-represented in the sample as a whole.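 Percent growth is the endpoint: 0 to 100 indicates growth inhibition (40 means 60% inhibition), 0 means no net growth, and negative values indicate cell death.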 Active and inactive are the calls of the source. How the source made its calls: active means growth percent below 10; inactive means the rest.

Legend:
Assay in all cases: NCI-60 one-dose screen, 48 h (100 = growth as untreated, 0 = no growth, -100 = all killed)
Settings in all cases: 10 µM unless noted
[1] = tested on: DU-145 prostate
[2] = tested on: K-562 leukemia
[3] = tested on: MALME-3M melanoma
[4] = tested on: MDA-MB-231 breast
[5] = tested on: RXF 393 renal
[6] = tested on: SF-268 CNS
[7] = tested on: SF-295 CNS
[8] = tested on: SF-539 CNS
[9] = tested on: UACC-257 melanoma
[10] = tested on: M14 melanoma
[11] = tested on: HCT-15 colon
[12] = tested on: HT29 colon
[13] = tested on: SNB-75 CNS
[14] = tested on: SNB-19 CNS
[15] = tested on: PC-3 prostate
[16] = tested on: SK-MEL-5 melanoma
[17] = tested on: UACC-62 melanoma
[18] = tested on: LOX IMVI melanoma
[19] = tested on: SK-MEL-28 melanoma
[20] = tested on: U251 CNS

Measured: growth

Cn1cc(-c2nn3cc(-c4cccs4)nc3s2)c2cc(F)ccc21
active: [10] 6.34% | [12] 7.69%
inactive: [1] 51.1% | [2] 15.5% | [3] 21.2% | [4] 34.5% | [5] 64.4% | [6] 45.2% | [7] 28.2% | [8] 24.3% | [9] 63.4% | [11] 23.5% | [13] 11.9% | [14] 32.1% | [15] 45.2% | [16] 29.3% | [17] 33.1% | [18] 35.4% | [19] 49.7%

C=C(C)[C@@H]1CC[C@]2(COC(C)=O)CC[C@]3(C)[C@H](CC[C@@H]4[C@@]5(C)CCCN(C(C)=O)C(C)(C)[C@@H]5CC[C@]43C)[C@@H]12
active: [2] 0.971% | [10] -65.9% | [11] 0.472% | [12] -7.38% | [17] -2.48% | [18] -98%
inactive: [1] 59.9% | [3] 51% | [4] 45.2% | [5] 64.1% | [6] 90.9% | [7] 104% | [8] 81% | [9] 60% | [13] 108% | [14] 84.6% | [15] 65.6% | [16] 84.6% | [19] 96.6%

CC(C)=CCNc1ncnc2c1ncn2C1OC(CO)C(O)C1O (centres undefined)
active: [1] -89.4% [1 mM] | [2] 7.4% [1 mM] | [4] -54.7% [1 mM] | [5] -71.2% [1 mM] | [6] 4.72% [1 mM] | [7] -24.2% [1 mM] | [8] -41.8% [1 mM] | [11] -49.7% [1 mM] | [12] -5.71% [1 mM] | [13] -32.6% [1 mM] | [15] -25.8% [1 mM] | [18] -96.7% [1 mM]
inactive: [3] 32.4% [1 mM] | [9] 92.7% [1 mM] | [10] 26.9% [1 mM] | [14] 13.5% [1 mM] | [16] 49.4% [1 mM] | [17] 27.5% [1 mM] | [19] 79.5% [1 mM]

CCN(CC)CCN1C(=O)c2c(c(C)c3c(oc4ccc(O)cc43)c2C)C1=O
active: [1] 0.0633% | [2] 6.29% | [4] -28.7% | [8] -99.5% | [18] -94.1%
inactive: [3] 73.3% | [5] 98.2% | [6] 37.1% | [7] 89.7% | [9] 93.1% | [10] 38.3% | [11] 10.5% | [12] 67.9% | [13] 94.3% | [14] 24.7% | [15] 49.7% | [16] 77.2% | [17] 56.6% | [19] 72.2%

Nc1nc(NC(=O)Nc2ccc(C(=O)O)cc2)nn1-c1ccc(S(N)(=O)=O)cc1
inactive: [1] 97.3% | [2] 102% | [3] 85.7% | [4] 75.3% | [5] 94.1% | [6] 95.1% | [7] 104% | [8] 95.9% | [9] 89.9% | [10] 95.4% | [11] 105% | [12] 105% | [13] 90.4% | [14] 90.6% | [15] 83.6% | [16] 96.1% | [17] 96.2% | [18] 98.8% | [19] 100%

O=S(=O)(NCCNc1nccc(-c2c(-c3cccc(O)c3)nc3occn23)n1)c1ccc(Br)cc1
active: [16] 4.04% | [17] 5.9%
inactive: [1] 44.8% | [2] 17.2% | [3] 15% | [4] 34.7% | [5] 28.8% | [6] 40.8% | [7] 78.3% | [8] 48.7% | [9] 20.8% | [10] 17.8% | [11] 67.3% | [12] 19.1% | [13] 56.5% | [14] 65.8% | [15] 29.9% | [18] 25.2% | [19] 26.1%

Cc1n[nH]c2ccc(Br)cc2c1=O
inactive: [1] 104% | [2] 91.4% | [3] 97.4% | [4] 121% | [5] 103% | [6] 107% | [7] 87% | [8] 98.1% | [9] 108% | [10] 103% | [11] 100% | [12] 98.3% | [13] 102% | [14] 109% | [15] 90.9% | [16] 97.4% | [17] 112% | [18] 101% | [19] 113%

Cc1ccc(NC(=O)Cn2c(Br)nc3c2c(=O)n(C)c(=O)n3C)cc1
inactive: [1] 44.1% | [2] 51.6% | [6] 56.1% | [9] 62.2% | [10] 43.1% | [11] 45.8% | [12] 55.2% | [14] 50.7% | [15] 30.3% | [16] 25.6% | [17] 45.5% | [19] 52%
active: [3] -36% | [4] -19.2% | [5] -3.2% | [7] 0.92% | [8] 1.55% | [13] 5.65% | [18] -9.57%

O=C(/C=C/C12c3ccccc3C(c3ccccc31)C1C(=O)NC(=O)C12)c1ccc(Br)cc1 (centres undefined)
inactive: [1] 46.6% | [2] 21.6% | [3] 80.5% | [4] 52.6% | [5] 25.4% | [6] 60.6% | [7] 71% | [8] 77.9% | [9] 61.7% | [10] 62.6% | [11] 36.1% | [12] 20.1% | [13] 55.7% | [14] 51.3% | [15] 29.8% | [16] 67.8% | [17] 46.7% | [18] 21% | [19] 50.6%

C=C1C(=O)O[C@H]2[C@H]1CC/C(COC(=O)/C=C\C(=O)NCc1ccc(Cn3c(=O)sn(CCCCC)c3=O)cc1)=C\CC[C@@]1(C)O[C@@H]21
inactive: [1] 49.2% | [2] 12.6% | [3] 52.4% | [4] 71.4% | [5] 74.9% | [6] 92.5% | [7] 101% | [8] 78.7% | [9] 75.8% | [10] 43.9% | [11] 38.8% | [12] 41.3% | [13] 110% | [14] 94.8% | [15] 81.9% | [17] 70.1% | [18] 62.6% | [19] 91.1%

Cc1ccc(/C=C/C(=O)Nc2ncc(Cc3ccc(F)cc3)s2)o1
inactive: [1] 55.6% | [2] 20.3% | [3] 45.9% | [4] 77.7% | [5] 66.9% | [6] 53.3% | [7] 35% | [8] 48.2% | [9] 76.3% | [10] 33.5% | [11] 22% | [12] 21.6% | [13] 52.1% | [14] 68.7% | [20] 47.5% | [15] 38.4% | [17] 31.5% | [18] 40.6% | [19] 59.7%

O=C(CN1CCN(c2cc3c(cc2F)c(=O)c(C(=O)O)cn3C2CC2)CC1)N/N=C/c1ccco1
inactive: [1] 106% | [2] 95% | [3] 92.2% | [4] 98.7% | [5] 112% | [6] 93.8% | [7] 100% | [8] 93.2% | [9] 93.9% | [10] 96.6% | [11] 102% | [12] 104% | [13] 87.9% | [14] 99.7% | [15] 93.5% | [16] 94.5% | [17] 93.5% | [18] 90.8% | [19] 97.9%

O=C1C(Nc2ccccn2)=C(I)C(=O)c2ncccc21
active: [1] -93.6% | [2] 1.75% | [3] -99.6% | [4] -31.8% | [5] -60.8% | [6] -33.1% | [7] -31.6% | [8] -98% | [9] -27.9% | [10] -84.5% | [11] -60% | [12] -14.5% | [13] -94.3% | [14] 0% | [20] -82.4% | [15] 6.61% | [17] -68% | [18] -72.7% | [19] -36.7%

Cc1ccc(S(=O)(=O)OCCCOS(=O)(=O)c2ccc(C)cc2)cc1
inactive: [1] 95% | [2] 65.9% | [3] 100% | [4] 110% | [5] 107% | [6] 101% | [7] 107% | [8] 122% | [9] 81.1% | [10] 98% | [11] 106% | [12] 102% | [13] 99.7% | [14] 97.9% | [15] 89.3% | [16] 116% | [17] 103% | [18] 108% | [19] 109%

OCCNCCNC(Cc1ccc(Cl)cc1)c1ccccc1 (centres undefined)
inactive: [1] 99.7% | [2] 88.5% | [3] 107% | [4] 75.7% | [5] 84.5% | [6] 88.8% | [7] 92.2% | [8] 72.9% | [9] 104% | [10] 90.5% | [11] 93.3% | [12] 59.9% | [13] 72.8% | [14] 96.9% | [15] 55.3% | [16] 95.2% | [17] 59.7% | [18] 83.8% | [19] 81.5%
